Pf growth 96h: P. falciparum growth inhibition at 96 hours; AID 504834; P. falciparum luciferase reporter growth, 96 h; Potency, µM (highest dose often 28.7 µM), hits mostly inhibitors; 320,000 tested, 6.9% active
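P. falciparum expressing integrated firefly luciferase grown in erythrocytes (2% hematocrit, 0.05% parasitemia final) with compounds for 96 hours at 37 C, 5% CO2. Growth inhibition read as loss of luminescence after adding luciferase detection reagent.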
Shiga toxin inh: Shiga toxin inhibition | inhibition, % at 38.7 µM | Vero cells, Shiga toxin protein synthesis inhibition reporter | 290,000 tested, 9.2% active; in the data active = inhibition mostly above about 28%, no sharp cut-off; inactive = mostly below about 43%
Pf growth 48h: inhibits P. falciparum growth in the first generation, 48 h. P. falciparum luciferase growth in erythrocytes, 48 h. Potency, µM (highest dose often 28.7 µM), usual class: inhibitors. 310,000 tested, 5.9% active. AID 504832
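Compounds are pin-transferred into medium, infected erythrocytes (2% hematocrit, 0.1% parasitemia final) are added, and plates sit one parasite generation at 37 C in 5% CO2. Detection reagent is then added and luminescence measured.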
HCMV antiviral: inhibitors of human cytomegalovirus; activity change, negative = inhibition, % at 57.5 µM; HFF cells, HCMV-luciferase reporter, 72 h; active compounds read low; 410,000 tested, 4.5% active; in the data active = activity change below about -60%; inconclusive = no clear call, values can overlap the other calls; inactive = above about -39%
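Compounds were evaluated in HFFs infected with an HCMV luciferase reporter virus (MOI 1 PFU/cell). Luciferase in lysates collected 72 h post infection served as the replication measure.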
Cycloheximide cs: counter-screen for Shiga toxin inhibitors: cycloheximide protein synthesis inhibition; cell reporter, cycloheximide protein synthesis inhibition counterscreen; max response, %; 300,000 tested, 12% active; in the data active = max response mostly above about 13%, no sharp cut-off; inactive = mostly below about 14%; note: read at 38.3 µM for the half of the compounds with a filed dose
Numbers stand for hits. Hits are enriched below; roughly 20% of the tested compounds scored in any of these assays. Unless noted, calls come from the whole dose curve; as a rule, active = well fitted inhibition curve with a large enough effect; inconclusive = small, poorly fitted or top-dose-only effect, or another doubt; inactive = no such curve, though single readings can be large or run the other way.

CCOc1ccc(S(=O)(=O)N2CCN(C(=O)c3ccc(Cl)c(S(=O)(=O)N4CCOCC4)c3)CC2)cc1 was read as HCMV antiviral -60.
Screening CC(C(=O)NC1CCCC1)N1C(=O)c2cccc3cccc1c23 (stereo not drawn) returned Pf growth 96h 2.3µM, Shiga toxin inh inactive, Pf growth 48h inconclusive, HCMV antiviral inactive and Cycloheximide cs inactive.
Screening O=c1[nH]c2ccc(S(=O)(=O)Nc3ccc(Br)cc3)cc2[nH]1 returned Pf growth 96h inactive, Shiga toxin inh inactive, Pf growth 48h inactive, HCMV antiviral inactive and Cycloheximide cs inactive.
CC(=O)N1CCc2c(sc3c2c(=O)n(-c2cccc(Cl)c2)c(=O)n3Cc2ccc(F)cc2Cl)C1 was read as HCMV antiviral inactive.
COC(=O)[C@]1(CC(C)C)N[C@H](c2ccc(SC3CCCCC3)c(OC)c2)[C@@H]2C(=O)N(C)C(=O)[C@@H]21 was read as Pf growth 96h 8.28µM, Pf growth 48h inconclusive and HCMV antiviral inactive.
Screening CCOc1ccc(/C=N/OCC(=O)Nc2cc(S(=O)(=O)N3CCOCC3)ccc2OC)cc1 returned HCMV antiviral inactive.
Screening CS(=O)(=O)OCCCCOS(C)(=O)=O returned Pf growth 96h inactive, Pf growth 48h inactive and HCMV antiviral inactive.
`CCOC(=O)/C=c1\s/c(=C\c2ccc3c(c2)OCCO3)c(=O)n1CC(=O)NCC1CCCO1` (stereo not drawn) gave Pf growth 96h inactive, Shiga toxin inh inactive, Pf growth 48h inactive, HCMV antiviral inactive and Cycloheximide cs inactive.
For CCOc1cc(/C=C2\C(=O)N(Cc3ccco3)C(C)=C2C(=O)OC)ccc1O the results were Pf growth 96h inactive, Shiga toxin inh inactive, Pf growth 48h inactive, HCMV antiviral inactive and Cycloheximide cs inactive.
For Clc1cccc(Cl)c1/C=C/c1nc2ccccc2[nH]1 the results were Pf growth 96h inactive, Shiga toxin inh 78, Pf growth 48h inconclusive and Cycloheximide cs 31.
CC(=O)Nc1ccc(NC(=O)CS(=O)(=O)Cc2ccccc2)cc1 was read as Pf growth 96h inactive, Shiga toxin inh inactive, Pf growth 48h inactive, HCMV antiviral inactive and Cycloheximide cs inactive.
Cc1ccc(S(=O)(=O)N2CCN(CCc3ccccc3)CC2)c(C)c1 was read as Pf growth 96h inactive, Shiga toxin inh inactive, Pf growth 48h inactive, HCMV antiviral -64.9 and Cycloheximide cs inactive.
`CN(C)S(=O)(=O)N(CC(=O)Nc1ccc(C(F)(F)F)cc1)c1ccccc1` gave HCMV antiviral inactive.
For Cc1nn(-c2ccc(N3CCCC3)nn2)c(C)c1CCC(=O)N1CCN(c2ccccc2F)CC1 the results were HCMV antiviral -61.5.
COc1ccc(/C=C(/NC(=O)c2ccc(Br)cc2)C(=O)N2CCOCC2)cc1 was read as Pf growth 96h inconclusive, Shiga toxin inh inactive, Pf growth 48h inconclusive, HCMV antiviral inactive and Cycloheximide cs inactive.
For Cc1ccc(C(=O)N2CCN(c3ccc([N+](=O)[O-])cc3)CC2)o1 the results were Pf growth 96h inactive, Shiga toxin inh inactive, Pf growth 48h inactive, HCMV antiviral inactive and Cycloheximide cs inactive.
For Cc1ccc(S(=O)(=O)NCCc2nnc3ccc(SCC(=O)Nc4ccc(OC(F)(F)F)cc4)nn23)cc1 the results were HCMV antiviral inactive.
`NC(=Nc1ccc(Cl)cc1)c1ccccc1` gave Pf growth 96h inactive, Shiga toxin inh inactive, Pf growth 48h inactive, HCMV antiviral inactive and Cycloheximide cs 26.3.
`CCOC(=O)N1CCN(C2=C(NS(=O)(=O)c3ccccc3)C(=O)c3ccccc3C2=O)CC1` gave Pf growth 96h 9.28µM, Shiga toxin inh inactive, Pf growth 48h 13.1µM, HCMV antiviral inactive and Cycloheximide cs inactive.
Screening O=C(CCSc1ccccc1)N1CCOCC1 returned Pf growth 96h inconclusive, Shiga toxin inh 80, Pf growth 48h inactive, HCMV antiviral inactive and Cycloheximide cs 35.
`COCCN1C(=O)C(=O)/C(=C(/O)c2ccc(S(=O)(=O)N3CCOCC3)cc2)C1c1ccc(C(C)C)cc1` (stereo not drawn) gave Pf growth 96h inactive, Shiga toxin inh inactive, Pf growth 48h inactive and Cycloheximide cs inactive.
`CCCCNC(=O)CSc1nc(N)c(C(=O)Nc2ccc(OC)cc2)s1` gave Pf growth 96h inactive, Shiga toxin inh 28, Pf growth 48h inactive, HCMV antiviral inactive and Cycloheximide cs 30.
For O=C(CCc1ccc(S(=O)(=O)N2CCOCC2)cc1)Nc1c(F)cccc1F the results were HCMV antiviral inactive.
CCCCC[C@@H](C)N1C[C@H](COCc2ccccc2)Oc2cc(N3CC[C@@H](O)C3)ccc2S1(=O)=O was read as HCMV antiviral inactive.

Screens as filed in PubChem.
